# Inconclusive results are not listed. Values without a mark were called inactive. The source made the active and inactive calls. Calls follow the shape of the dose curve; as a rule, active = well fitted antagonist curve with a large enough effect in the main read-out, with a control signal flat; inconclusive = small, poorly fitted or top-dose-only effect; inactive = no such curve, though single readings can be large or run the other way.
# Target: Neuropeptide S receptor (Homo sapiens) (UniProt Q6W5P4)
# Sequence (Q6W5P4 whole entry, looked up): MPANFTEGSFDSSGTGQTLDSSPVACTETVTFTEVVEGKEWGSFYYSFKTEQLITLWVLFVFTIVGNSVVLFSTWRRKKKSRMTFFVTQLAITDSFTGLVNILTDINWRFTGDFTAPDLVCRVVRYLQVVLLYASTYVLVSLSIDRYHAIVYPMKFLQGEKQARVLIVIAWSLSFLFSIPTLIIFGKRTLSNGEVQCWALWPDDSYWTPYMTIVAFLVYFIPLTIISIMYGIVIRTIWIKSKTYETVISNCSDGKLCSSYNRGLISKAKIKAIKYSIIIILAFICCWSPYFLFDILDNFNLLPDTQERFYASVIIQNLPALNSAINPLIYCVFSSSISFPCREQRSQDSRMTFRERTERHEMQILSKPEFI
# Experiment: Confirmation Concentration-Response Assay for Antagonists of the Neuropeptide S Receptor: Calcium Signal Transduction
# Conditions: CHO-NPSR cells, NPS-induced calcium flux, FDSS; series mostly up to 19.3 µM; activity change, negative = inhibition: at the top concentration
# Source text: NIH Chemical Genomics Center [NCGC] NIH Molecular Libraries Probe Production centers Network [MLPCN] MLPCN Grant: X01-DA026210-01 Assay Submitter (PI): Heilig, Markus Alexander NCGC Assay Overview: Neuropeptide S receptor (NPSR), previously known as GPR154, is a recently de-orphanized G protein coupled receptor. Its endogenous ligand is the 20 amino acids peptide Neuropeptide S (NPS). […] NPS and its receptor are found in various tissues. Specifically they are highly expressed in brain areas that have been implicated in modulation of arousal, stress and anxiety. Central administration of NPS in mice produces an unusual profile of activity by inducing wakefulness and arousal, while at the same time suppressing anxiety. Therefore, NPSR may represent a novel drug target for the treatment of sleep and anxiety disorders. To identify NPSR antagonists, we developed a cell-based assay with transfected NPS receptor. NPS can stimulate the production of cAMP as well as release intracellular calcium in Chinese hamster ovary cells stably expressing NPS receptor. This change in intracellular calcium can be detected using a calcium indicator dye on a calcium imaging plate reader system (FDSS).
# NCGC Assay Protocol Summary: A Chinese hamster ovary (CHO) cell line stably expressing the NPS receptor (CHO-NPSR) was obtained from Dr. Heilig lab at NIAAA and maintained in F-12 Kaighn's media (Invitrogen, Carlsbad, CA, 21127) supplemented with 10 % FBS, 100 units/ml penicillin, 100 ug/ml streptomycin and 250 ug/ml geneticin at 37C, 5% CO2 in a humidified atmosphere. Before the assay, aliquots of cells were frozen and stored at -135C. The assay was performed on a FDSS-7000 kinetic plate reader in 1536-well format. For both agonist (1-220s) and antagonist (221-400s) phases, the maximums of kinetic fluorescence responses were converted separately into text files using the instrument's software data export utility. Data for agonist response were normalized to the controls for basal activity (DMSO only) and 100% activation (NPS). […] AC50 values were determined from concentration-response data modeled with the standard Hill equation. NPS 1536-well FDSS assay protocol: (1) Frozen CHO-NPSR cells were thaw, washed once with fresh media and resuspended in F-12 Kaighn's media supplemented with 10 % FBS, 100 units/ml penicillin and 100 ug/ml streptomycin. Cells were plated at 3 ul/well (1200 cells) to black, clear-bottom, tissue-culture treated 1536-well plates, and then cultured at 37C, 5 % CO2 for 16 to 30 hours. (2) Add 3 ul of calcium dye (from High Performance PBX Calcium Assay Kit, BD Biosciences). The calcium dye was prepared according to the manufactory's instruction. (3) Incubation at 37C, 5 % CO2 for 60 to 120 min. (4) Load plates to FDSS-7000. The following steps were performed on FDSS-7000. (5) Record fluorescent background (Ex 480 nm, Em 520-560 nm) for 10 s. (6) Add 23 nl/well of compound in DMSO solution. The final titration for each compound was between 0.6 nM and 46 uM. Record agonist response for 210 s. (7) Add 2 ul of stimulation reagent (1X HBSS buffer, 0.1% BSA, 60 nM NPS). Record antagonist response for 140 s. Keywords: MLSMR, MLPCN, NIH Roadmap, qHTS, NCGC, NPS, Neuropeptide S Antagonists
SMILES,Potency,"activity change, negative = inhibition [%]"
COc1ccc(C2c3c(ncn(CCN4CCOCC4)c3=N)Oc3ccc4ccccc4c32)cc1OC (stereo not given),1580 nM (active),
Cc1ccc2nc3ccc(N4CCCCCCC4)nn3c(=O)c2c1,,-5.95
COc1cccc(N2CCN(c3ncnc4c3[nH]c3ccc(F)cc34)CC2C)c1 (stereo not given),631 nM (active),
Cc1ccc(S(=O)(=O)Nc2ccccc2CNc2c(C)n(C)n(-c3ccccc3)c2=O)cc1,,-20.6
CS(=O)(=O)c1nc(-c2ccccc2)cc(C(F)(F)F)n1,7940 nM (active),
COc1ccc(/C=C2\CCCC3C2=NN(C(=O)c2ccco2)C3c2ccc(OC)c(OC)c2)cc1OC (stereo not given),,14.6
COc1ccccc1-c1nnc(SC2CCc3ccccc3NC2=O)s1 (stereo not given),,-30
CCOc1ccc(N2C(=O)CC(NCCc3ccncc3)C2=O)cc1 (stereo not given),,12.8
COc1ccc(NC(=O)/C(Cl)=C(/Cl)S(=O)Cc2ccc(C)cc2)cn1 (stereo not given),2240 nM (active),
O=C(c1ccccc1-c1nc2ccccc2[nH]1)N1CCCCC1,,-21.1
CCc1ccc2oc(-c3cc(N)cc(C)c3O)nc2c1,,12
Nn1c(COc2ccccc2)nnc1SCc1cc(=O)[nH]c2ccccc12,,7.99
C=CCOc1c(Cl)cc(CNc2ccc(N(C)C)cc2)cc1OC,,-13.4
Cc1ccc(-n2ncc3c(NCc4ccc5c(c4)OCO5)ncnc32)c(C)c1,,-21.2
CCC(C)n1c(=O)c(C(=O)Nc2ccccc2S(N)(=O)=O)c(O)c2ccccc21 (stereo not given),,-2.76
N#Cc1cnn(-c2ncnc3sc4c(c23)CCCC4)c1N,,-17.2
O=C(CSc1n[nH]c(-c2cccnc2)n1)Nc1ccnc2ccccc12,,-2.97
Brc1ccc(CSc2ncn[nH]2)cc1,,-6.38
CN(C)c1ccc(N2CN=C3SCC(=O)N3C2)cc1,,10.4
Cc1oc2c(c1C(=O)NCc1cccnc1)C(=O)c1ccccc1C2=O,,16.4

SMILES,Potency,"activity change, negative = inhibition [%]"
Cc1ccc(/C=C2\SC(=S)N(CC(=O)Nc3ncc(Cc4ccccc4Cl)s3)C2=O)cc1,,-2.64
CCSc1nc2c(c(=O)n1Cc1ccccc1)SC(C)C2 (stereo not given),,-2.84
COc1ccc(N(CC(=O)Nc2cccc(SC)c2)S(C)(=O)=O)cc1Cl,,-16.1
COCCCn1cnc2c(c1=O)c1nc3ccccc3nc1n2CCc1ccccc1,,9.86
Cn1c(COc2ccccc2)nnc1SCc1cc(=O)[nH]c2ccccc12,,-4.37
NC(=S)N/N=C/c1ncc(C(F)(F)F)cc1Cl,,-1.3
C/C(=N\Nc1ncc(Cl)cc1Cl)c1ccccn1,2510 nM (active),
COc1cc(/C=C2\SC(c3ccc(C)cc3)=NC2=O)cc(OC)c1O,,7.8
COc1cccc2sc(Nc3nc(-c4ccccn4)cs3)nc12,3160 nM (active),
O=[N+]([O-])c1ccc(-c2nc(C(Cl)Cl)c3ccccc3n2)cc1,,-23.4
O=C(COC(=O)c1ccccc1C(=O)c1ccc(Cl)c([N+](=O)[O-])c1)NC1CCCCCC1,4470 nM (active),
Cc1cc(C)n(-c2nc(NC(C)C)nc(NC(C)C)n2)n1,,29
CN(C)c1nc(=Nc2cccc(Cl)c2)ss1,,5.52
O=C(O)c1cccc(Nc2ncnc3ccccc23)c1,,-7.58
COCCCn1c(SCc2cc(=O)[nH]c3ccccc23)nnc1-c1ccco1,,15.8
C=CCn1c(SCCN2C(=O)c3ccccc3C2=O)nc2scc(-c3ccccc3)c2c1=O,,-9.23
O=[N+]([O-])c1cc2c(cc1/C=N/n1c(-c3ccccc3)n[nH]c1=S)OCO2,,-1.53
O=C(CSC1=NCCS1)Nc1ccnc2ccccc12,,-15.5
CCCCOc1ccc(OCCCN2CCOCC2)cc1,,2.69
CCOC(=O)c1cnc(-n2nc(C)cc2C)nc1Nc1ccc(C)cc1,,-19.5

# Source: PubChem BioAssay AID1489 (National Center for Advancing Translational Sciences (NCATS), 2009)
